# Records with an inconclusive call do not appear. The source made the active and inactive calls. Calls follow the shape of the dose curve; as a rule, active = well fitted cell-killing curve with a large enough effect in the repeat runs; inconclusive = weak or mixed curves, or effect the other way; inactive = flat fitted curve, though single readings scatter.
# Test: qHTS assay to identify small molecule antagonists of the constitutive androstane receptor (CAR) signaling pathway - cell viability counter screen (AID 1224837); also: nearly all actives have a fitted effect of over 45% in size
# Conditions: HepG2-CYP2B6-hCAR viability, CellTiter-Fluor, 23 h, co-treated with 50 nM CITCO; series mostly up to 92.4 µM; activity change, negative = cytotoxicity: at the top concentration
# Text: National Center for Advancing Translational Sciences [NCATS]
# NIH Chemical Genomics Center [NCGC]
# U.S. Environmental Protection Agency [EPA]
# National Institutes of Environmental Health Sciences [NIEHS]
# National Toxicology Program [NTP]
# U.S. Food and Drug Administration [FDA]
# The constitutive androstane receptor (CAR) is a nuclear receptor which regulates multiple drug metabolizing enzymes (DMEs) and transporters. Activating CAR will generally increase the transcription and subsequent translation of CYP2B6 and CYP3A4. These two DMEs represent about 50% of the drug metabolizing potential in the body. When CAR is deactivated, the metabolizing potential in the body will decrease, subsequently increasing the toxicity in the body or lowering the therapeutic potential of a pro-drug. Recently, there have also been studies performed indicating CARs role in energy metabolism and cancer therapy. Therefore, inhibiting CARs activity could have a potential effect on diabetes and cancer. Identifying environmental toxins and compounds which modulate CAR, through the use of the Tox21 10K compound collection, will be an important step in determining the toxicity and potential therapeutic effects these factors will have on the human body. To differentiate true CAR antagonists from cytotoxic substances, the assay is multiplexed with a cell viability assay.
# Tox21 Assay Protocol Summary:
# A double-stable (hCAR and CYP2B6-2.2kb) transfected cell line, derived from human hepatoma (HepG2) cells, was utilized for the duration of the quantitative high-throughput screens. The HepG2-CYP2B6-hCAR cells were dispensed at 2500 cells/4 uL/well in 1536-well white solid bottom plates using a Multidrop Combi. After the assay plates were incubated at 37 C/5% CO2 for 4 hrs, 23 nL of compounds at 15 concentrations (from 5-48 columns) or positive control (from 1 to 4 columns) were transferred to the assay plates using a Pintool station. One uL of CITCO (final concentration = 50 nM) was added, using a Flying Reagent Dispenser, inside each well. After a 23 hr incubation period at 37 C/5% CO2, 1 uL of CellTiter-Fluor reagent was added into each well of the assay plates using a Flying Reagent Dispenser. The fluorescence intensity in the plates was then measured using a ViewLux plate reader.
# % is scaled to controls: 0 for no effect and ±100 for the full control effect.
row,Structure (SMILES),"activity change, negative = cytotoxicity"
1,CC(C)(O)C(=O)O,0.828% (inactive)
2,C[C@H](N)C(=O)N[C@@H](C)C(=O)NC1[C@H]2CN(c3nc4c(cc3F)c(=O)c(C(=O)O)cn4-c3ccc(F)cc3F)C[C@@H]12 (stereo not given in full),-24.9% [at 42.5 µM] (inactive)
3,C=CC(=O)OCCCCCCCCCC,3.57% (inactive)
4,Cc1cc(C)n(CO)n1,1.86% (inactive)
5,C1=COCCC1,2.64% (inactive)
6,CCCCCCCCCCCCSC#N,2.45% (inactive)
7,CS(C)=O,-7.05% (inactive)
8,O=C(C1CCCCC1)N1CC(=O)N2CCCc3ccccc3C2C1 (stereo not given),4.66% [at 42.5 µM] (inactive)
9,CC/C=C\CCO,-3.48% (inactive)
10,CCOC(OCC)OCC,-5.6% (inactive)
11,CC(=O)Nc1cccc(N)c1,4.63% (inactive)
12,O=C(O)COCC(=O)O,2.1% (inactive)
13,COc1ccc(C(=O)Nc2ccccc2)cc1[N+](=O)[O-],-5.88% (inactive)
14,CCc1ccc(C(=O)C(C)CN2CCCCC2)cc1 (stereo not given),-14.8% [at 42.5 µM] (inactive)
15,O=[N+]([O-])c1ccc(Cl)cc1Cl,-0.941% (inactive)
16,O=C(O)CCc1nc2ccccc2[nH]1,6.61% [at 42.5 µM] (inactive)
17,CNc1ccccc1,-2.04% (inactive)
18,CC(C)=CCC/C(C)=C/C=N/O,-0.16% (inactive)
19,CC(C)=CCC[C@H](C)CCO,0.857% (inactive)
20,NC(=O)c1cc[n+](CC2=C(C(=O)[O-])N3C(=O)[C@@H](NC(=O)Cc4cccs4)[C@H]3SC2)cc1,8.04% [at 42.5 µM] (inactive)

row,Structure (SMILES),"activity change, negative = cytotoxicity"
1,Oc1ccc(Oc2ccccc2)cc1,-3.88% (inactive)
2,CC(O)C(C)O (stereo not given),1.61% (inactive)
3,CCC(C(=O)O)c1ccc(N2Cc3ccccc3C2=O)cc1 (stereo not given),-1.02% [at 42.5 µM] (inactive)
4,COc1cc(CNC(=O)CCCC/C=C/C(C)C)ccc1O,9.39% (inactive)
5,N#C[C@@H]1CC(F)(F)CN1C(=O)CNC1CC2CCC(C1)N2c1ncccn1 (stereo not given in full),-0.985% (inactive)
6,O=C1c2ccccc2C(=O)c2c1ccc(O)c2O,-9.35% [at 42.5 µM] (inactive)
7,O=C(Cl)c1ccc(F)c(Cl)c1,22.7% (inactive)
8,COC(=O)c1cc(Cl)ccc1[N+](=O)[O-],0.689% (inactive)
9,CC(C)(C)NCC(O)COc1ccc(NC(=O)NC2CCCCC2)cc1 (stereo not given),3.37% [at 42.5 µM] (inactive)
10,CO[C@@H]1COCC[C@@H]1N[C@@H]1CC[C@@](C(=O)N2CCc3ncc(C(F)(F)F)cc3C2)(C(C)C)C1,-4.23% (inactive)
11,CCCC(=O)OCCC(C)C,-0.945% (inactive)
12,CC(CC(C#N)(c1ccccc1)C(C)C)N(C)C (stereo not given),-0.224% [at 42.5 µM] (inactive)
13,CC(C)Cc1nccs1,0.684% (inactive)
14,FC1(F)C(F)(F)C(F)(F)C2(F)C(F)(C1(F)F)C(F)(F)C(F)(F)C1(F)C(F)(F)C(F)(F)C(F)(F)C(F)(F)C12F (stereo not given),1.15% (inactive)
15,O=C(O)c1c2ccccc2cc2ccccc12,-11.7% (inactive)
16,Nc1ccc(F)cc1F,1.95% (inactive)
17,CCCC1CCOC(C)S1 (stereo not given),-0.682% (inactive)
18,CC(C)(C(=O)O)c1ccc(C(O)CCCN2CCC(C(O)(c3ccccc3)c3ccccc3)CC2)cc1 (stereo not given),5.47% [at 42.5 µM] (inactive)
19,COC(=O)/C=C/C(C)=C\C=C\C(C)=C\C=C\C=C(C)\C=C\C=C(C)\C=C\C(=O)O,1.8% (inactive)
20,O=C(Cl)c1cc(Cl)cc(Cl)c1,7.65% (inactive)
